The text below walks through data of PubChem BioAssay AID651661 (Broad Institute, 2012).

Values joined by “and” are separate entries in the source; they are usually repeats but may differ in a detail not shown here. Identical values can stand only once. Hit rate of the full screen: of about 350,000 compounds, about 2,300 (0.66%) were called active. The full list was thinned out, with actives kept by preference. Values without a mark were called inactive.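 The calls were made as follows: active = mean inhibition of at least 50% after viability correction, with every replicate also passing that limit; inconclusive = mean reaches 50% but only one of two replicates passes; inactive = the rest.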

This test can be described thus: blockers of EWS/Fli transcriptional output – A673 cells, NR0B1 luciferase, luminescence, MLPCN library, primary screen (AID 651661).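 Also: firefly luciferase signal divided by Alamar Blue viability fluorescence both relative to DMSO.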 The conditions noted are these: A673 NR0B1-luciferase reporter, viability-normalised; at 12.6 µM; stronger effect = higher value. (A reporter such as luciferase makes a cellular process visible.)
Turning to `COC1C(O)C(C)OC(OC2CCC3(C=O)C(CCC4C3CCC3(C)C(C5=CC(=O)OC5)CCC43O)C2)C1O` (stereo not given), the inhibition was 61.9% (active).
The result for `C[C@@H]1CN([C@H](C)CO)C(=O)CCCn2cc(nn2)CO[C@@H]1CN(C)C(=O)Oc1cccc2ccccc12` reads 4.15%; that for `O=C(NCC1=C(c2ccc3ccccc3c2)C[C@@H]2CC[C@H]1N2Cc1ccco1)c1cccs1`, 2.23%.
The result for `COc1cccc(-c2nc3ccc(N4CCN(C)CC4)cc3[nH]2)c1` reads 54% (active).
The value for `O=c1[nH]c2ccccc2n1C1CCN(C(c2ccnc3ccccc23)c2nnnn2Cc2ccccc2)CC1` (stereo not given) was 6.09%; that for `O=C1NC(=O)N(Cc2ccco2)C(=O)/C1=C\c1ccc(-c2ccc(F)cc2)o1` was 20%; that for `O=C(NC[C@@H]1CC[C@H]2NC[C@H]2O1)C1CCCC1` was -22.4%.
With `O=c1[nH]c2ccccc2n1C1CCN(C(c2ccccc2)c2nnnn2Cc2ccccc2)CC1` (stereo not given), the inhibition was 21.9%.
The value for `C[C@]12CC[C@H](O)C[C@H]1CC[C@@H]1C2CC[C@]2(C)[C@@H](C3=CC(=O)OC3)[C@@H](O)C[C@]12O` (stereo not given in full) was 64.9% (active); that for `C[C@]12CCC3C(CC[C@H]4C[C@@H](O)CC[C@]34C)C1CC[C@@H]2O` (stereo not given in full) was -5.07%.
On to `C[C@]12CCC3C(CC[C@H]4C[C@@H](O)CC[C@]34C)C1C[C@@H](O)[C@H]2O` (stereo not given in full), for which the inhibition is 0.611%.
As to `O=C(O)COc1ccccc1/C=C1\C(=O)NC(=O)N(CCC2=CCCCC2)C1=O`, the inhibition is 2.19%.
The result for `CCN(CC)C(=O)[C@@H]1C=C2c3cccc4[nH]c(Br)c(c34)C[C@H]2N(C)C1` reads -3.36%; that for `C[C@H]1CN([C@@H](C)CO)C(=O)CCCn2nncc2CO[C@H]1CN(C)C(=O)Oc1cccc2ccccc12`, -6.63% and -4.29% and 4.35%.
The result for `CN(C)CC1Oc2ccccc2OC1(O)c1ccccc1` (stereo not given) reads 55.9% (active).
The result for `Cc1nc2ccc(N3CCN(C)CC3)cc2nc1C` reads 1.28%; that for `O=C(O)[C@@H]1[C@@H](CO)[C@@H]2Cn3c(ccc(-c4ccccc4F)c3=O)[C@H]1N2C(=O)c1cccnc1`, -3.75%; that for `CC1C(=O)OC2CCN3CC=C(COC(=O)C(C)(O)C1(C)O)C23` (stereo not given), 0.572%.
For the molecule `Brc1ccc2c(c1)CNCc1cnnn1-2`, the inhibition was -10.6%.
The result for `CCOC(=O)[C@]12Cc3cc(OC)ccc3[C@H]1N(C(C)C)C(=O)c1ccccc12` reads 16.8%; that for `CCC(C)NC1(c2ccccc2)CCCCC1` (stereo not given), -1.85%.
The value for `O=C1NC(=O)N(CCc2ccc(F)cc2)C(=O)/C1=C/C=C/c1ccccc1` was 66.1% (active).
The result for `OC[C@@H]1[C@H]2c3ccccc3NC[C@H]2N1Cc1cccnc1` reads 3.74%; that for `COC(=O)[C@H]1[C@H](CO)[C@H]2Cn3c(ccc(-c4cccc(F)c4)c3=O)[C@@H]1N2Cc1ccccc1`, -28.1%.
With `CC(=O)NCC1=C(c2ccc3ccccc3c2)C[C@@H]2CC[C@H]1N2Cc1ccco1`, the inhibition was 9.45%.
The result for `COc1cc(OC)cc(C(=O)NCCN2CCC3(CC2)C(=O)NCN3c2ccccc2)c1` reads -1.8%; that for `CCOC(=O)[C@]12Cc3ccccc3[C@H]1N(C1CCCCC1)C(=O)c1cc(OC)ccc12`, 56.3% (active).
The value for `COc1ccc(C#Cc2ccc([C@H]3[C@H](CO)N4CCCCN(C(=O)Cc5ccccc5)C[C@@H]34)cc2)cc1` was -12.7%; that for `COC(=O)C[C@@H]1CC[C@@H]2NC[C@@H](O)COC[C@H]2O1` was -11.3%; that for `Cc1cc(N2CCNC[C@@H]2C)ccc1N1CC[C@H](O)C1` was -8.38%.

One may read the inhibition as the change of the read-out against control, counted positive when it falls.
